Here are results for eight compounds from PubChem BioAssay (NCI).

The panel holds about 79,000 compounds, 15% with a hit somewhere; the sample as a whole holds those more often. A number with no mark means an inactive call. Calls of active or inactive are those of the source. No stated cut-off is given here; in the data, active means growth inhibition above about 70%; inactive means the rest.

A short description of the assay: NCI Yeast Anticancer Drug Screen. Data for the wt1 strain (AID 149).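 Further: 0% = growth of vehicle-treated wt1 cultures.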 Particulars: S. cerevisiae wt1 strain (SPY 50644) growth inhibition, active compounds read high. The method, then: Growth inhibition of yeast strains with defined genetic alterations is measured as a screen for potential anti-cancer activity. Selected strains with alterations in DNA damage repair or cell cycle control were exposed to compounds and growth inhibition was measured relative to vehicle treated controls. The strain used in this assay is wt1

Consider `[Pt].c1ccc(P(CCP(c2ccccc2)c2ccccc2)CCP(c2ccccc2)c2ccccc2)cc1`, for which the growth inhibition by setting is: (at 1.2 µM) -1%; (at 3.7 µM) 6%; (at 11.0 µM) 19%; (at 33.0 µM) 94% (active); (at 100.0 µM) 90% (active).

Consider `CNc1nc(C)nc2c1cnn2-c1ccc([N+](=O)[O-])cc1`, for which the growth inhibition is, setting by setting: (at 1.2 µM) 3%; (at 3.7 µM) 1%; (at 11.0 µM) 13%; (at 33.0 µM) 12%; (at 100.0 µM) 15%.

Regarding `O=[N+]([O-])/C(C(Cl)=C(Cl)Cl)=C1/OCCS1`, the growth inhibition (at 1.2 µM) is 4%; the growth inhibition (at 3.7 µM) was 30%; the growth inhibition (at 11.0 µM) is 94% (active); the growth inhibition (at 33.0 µM) was 99% (active); the growth inhibition (at 100.0 µM) is 99% (active).

As for `CCN(CC)CC(O)c1cc(-c2ccc(Cl)cc2)nc2c(-c3ccccc3)cccc12` (stereo not given), the growth inhibition by setting is: (at 1.2 µM) 0%; (at 3.7 µM) -2%; (at 11.0 µM) 98% (active); (at 33.0 µM) 98% (active); (at 100.0 µM) 95% (active).

With `CO[C@@]12[C@H](COC(N)=O)C3=C(C(=O)C(C)=C(N)C3=O)N1C[C@@H]1N[C@@H]12`, the growth inhibition is, setting by setting: (at 1.2 µM) 1%; (at 3.7 µM) 2%; (at 11.0 µM) 9%; (at 33.0 µM) 30%; (at 100.0 µM) 62%.

Turning to `COc1cc(CNc2ccc(C(C)C)cc2)cc(OC)c1OC`, the growth inhibition (at 1.2 µM) is 1%; the growth inhibition (at 3.7 µM) is 15%; the growth inhibition (at 11.0 µM) was 7%; the growth inhibition (at 33.0 µM) is -8%; the growth inhibition (at 100.0 µM) is 56%.

For the compound `CN(C)CCNc1cccc2sc3ccc(O)cc3c(=O)c12`, the growth inhibition is 1% (at 1.2 µM); 6% (at 3.7 µM); 3% (at 11.0 µM); 4% (at 33.0 µM); 6% (at 100.0 µM).

As for `CSc1s[s+]c(SC)c1-c1ccccc1`, the growth inhibition (at 1.2 µM) was 5%; the growth inhibition (at 3.7 µM) was 15%; the growth inhibition (at 11.0 µM) was 18%; the growth inhibition (at 33.0 µM) was 49%; the growth inhibition (at 100.0 µM) was 65%.
